An excerpt weighted towards active compounds, which were near 3.4% of everything screened.
PNC inhibitor: High Content Assay for Compounds that inhibit the Assembly of the Perinucleolar Compartment | AID 2417, 2010 | activity change (PNC), negative = inhibition, % at 10 µM | 140,000 tested, 3.1% active | PC3M PTB-GFP, PNC prevalence imaging, 16 h; hits give low values;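 active = readout at or below -70, meaning at least 70% loss of cells showing the perinucleolar compartment, a nuclear body marking cancer cells; inconclusive = readout between -30 and a set limit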;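 also: plate controls were DMSO wells for no effect and camptothecin positive control wells for full effect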
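PC3M cells stably expressing PTB-GFP, 750–1000 cells/well, treated 16 h at 37 °C with compound (23 nl of library stock), in duplicate. After paraformaldehyde fixation and Hoechst stain, imaged at 20x; PNC prevalence scored by image analysis.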
NPSR antagonist: qHTS Assay for Antagonists of the Neuropeptide S Receptor: cAMP Signal Transduction | Potency, µM (top dose mostly 38.3 µM), inactives show at the top dose activity change, negative = inhibition, usual class: inhibitors | Q6W5P4 | AID 1461, 2008 | 220,000 tested, 1% active | CHO-NPSR cells, cAMP TR-FRET, antagonist mode; also: potency is read from the fitted curve at half-maximal effect; % is scaled to controls: 0 for no effect and ±100 for the full control effect; nearly all actives have a fitted effect of over 50% in size
Target sequence (Q6W5P4 whole entry, looked up): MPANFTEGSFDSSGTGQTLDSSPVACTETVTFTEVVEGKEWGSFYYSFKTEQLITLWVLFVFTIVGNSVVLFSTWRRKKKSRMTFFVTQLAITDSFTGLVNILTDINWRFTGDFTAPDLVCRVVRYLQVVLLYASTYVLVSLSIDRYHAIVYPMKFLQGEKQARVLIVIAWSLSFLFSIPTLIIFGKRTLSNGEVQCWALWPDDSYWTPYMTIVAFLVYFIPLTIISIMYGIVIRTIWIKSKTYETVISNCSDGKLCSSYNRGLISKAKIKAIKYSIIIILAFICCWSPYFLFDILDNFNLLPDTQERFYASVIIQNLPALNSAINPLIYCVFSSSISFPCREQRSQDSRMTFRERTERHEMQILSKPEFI
IMPase cell inh: qHTS Assay for Identifying the Cell-Membrane Permeable IMPase Inhibitors; Inositol monophosphatase 1 (Rattus norvegicus), P97697; CHO-M1 cells, IP1 accumulation, HTRF TR-FRET ratio; inhibition (IP1 accumulation), % at 46.1 µM; 120,000 tested, under 10 active; AID 901, 2007; active = well fitted curve in the direction sought with a large enough effect in the signal ratio, not every such curve was filed as active; inconclusive = small, poorly fitted or top-dose-only effect, or a change in a side signal; inactive = no such curve, though single readings can be large or run the other way; the % refers to the signal ratio;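 also: cells stimulated with carbachol in lithium chloride buffer; plate controls were DMSO basal wells for no effect and reference inhibitor wells for full effect; higher means more IMPase inhibition seen as more IP1 and lower FRET ratio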
Target sequence (P97697 whole entry, looked up): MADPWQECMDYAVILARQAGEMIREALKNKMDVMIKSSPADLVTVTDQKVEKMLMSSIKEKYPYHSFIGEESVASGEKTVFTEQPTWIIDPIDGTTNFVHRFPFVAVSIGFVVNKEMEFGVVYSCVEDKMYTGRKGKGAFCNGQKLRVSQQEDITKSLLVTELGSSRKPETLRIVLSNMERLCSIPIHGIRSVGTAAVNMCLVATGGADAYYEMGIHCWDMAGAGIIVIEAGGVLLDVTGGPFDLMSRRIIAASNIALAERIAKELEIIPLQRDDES
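Cellular IMPase inhibition is scored as a rise in cytosolic IP1, detected by competitive TR-FRET between d2-labelled IP1 and a europium anti-IP1 antibody. M1-expressing CHO cells were stimulated with carbachol for 30 min at 37C, with lithium (50 mM LiCl) present in the buffer.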
IMPase Li cell: qHTS Assay for Identifying the Cell-Membrane Permeable IMPase Inhibitors: Potentiation with Lithium | CHO-M1 cells, IP1 TR-FRET (IP-One), carbachol + lithium | Potency, µM (highest dose often 59.4 µM), inactives show at the highest dose activity, negative = IMPase inhibition, most hits filed as inhibitors | 210,000 tested, 0.35% active | AID 1457, 2008;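 also: IP1 builds up when IMPase is blocked and the TR-FRET signal falls; potency is read from the fitted curve at half-maximal effect; plate controls were basal vehicle for no effect and high inhibitor control for full effect; nearly all actives have a fitted effect of over 50% in size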
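Lithium-sensitised IP1 accumulation assay; M1-expressing CHO cells treated 30 min at 37C with compound. Competitive antibody detection by time-resolved FRET followed a 10 min room-temperature lysis step.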
HttQ103 aggreg: qHTS Multiplex Assay to Identify Dual Action Probes in a Cell Model of Huntington: Aggregate Formation (GFP). AID 1688, 2009. 220,000 tested, 1.1% active. Potency, µM (top dose mostly 46.1 µM), for the others: at the highest dose activity change, negative = inhibition, hits mostly inhibitors. PC12 HttQ103-GFP aggregates, Acumen cytometry, 40 h; also: potency is read from the fitted curve at half-maximal effect; % is scaled to controls: 0 for no effect and ±100 for the full control effect; nearly all actives have a fitted effect of over 60% in size
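Multiplexed with ATP-based cell death, this channel scores GFP aggregates in PC12 cells expressing inducible HTTex1-Q103-GFP. Induction used 100 nM tebufenozide; compounds were tested in concentration series.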
HTT cytoprotect: qHTS Multiplex Assay to Identify Dual Action Probes in a Cell Model of Huntington: Cytoprotection (ATP); PC12 HTT-Q103 induced, cytoprotection, ATP luminescence, 40 h; Potency, µM (top dose mostly 56.4 µM), for inactives: cytoprotection (ATP increase), usual class: activators; 230,000 tested, 0.14% active; AID 1471, 2008; also: potency is read from the fitted curve at half-maximal effect; % of control where 0% means no effect; nearly all actives have a fitted effect of over 45% in size
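Quantitative HTS on tebufenozide-induced (100 nM) PC12 cells expressing HTTQ103 exon 1–GFP; compounds tested as a concentration series; survival measured via cellular ATP.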
Numbers without * were called inactive; ? = inconclusive; . = no result shown; [ ] = dose if it differs, or a comment. Unless noted, calls follow the shape of the dose curve; as a rule, active = well fitted curve in the direction sought with a large enough effect; inconclusive = small, poorly fitted or top-dose-only effect, or another doubt; inactive = no such curve, though single readings can be large; an effect the other way counts as inactive or inconclusive.

SMILES	PNC inhibitor	NPSR antagonist	IMPase cell inh	IMPase Li cell	HttQ103 aggreg	HTT cytoprotect
Cc1cc[n+](C2=C([O-])c3ccccc3C(=O)/C2=N\S(=O)(=O)c2cccs2)cc1C	?	-1%	.	4%	10µM*	-2%[10 µM]
Cc1cc(/C=N/n2cnnc2)c(C)n1-c1ccc(Cl)cc1	-15	7%	.	0%	14%	12%[0.074 µM]
CCN1/C(=C/C=C/c2sc3ccccc3[n+]2CC)Sc2ccccc21	.	.	.	.	2µM*	-97%
CO[C@@H]1COC(=O)[C@H](COCc2ccccc2)NC(=O)C/C=C\[C@@H](C)[C@H](OC)COC(=O)[C@@H](C)NC(=O)C/C=C\[C@H]1C	.	.	.	.	.	0%[10 µM]
O=C(CSc1ncn[nH]1)Nc1nc(-c2ccccc2)ns1	-27	-28%[46.1 µM]	10	24%[38.3 µM]	22µM*	3%[0.074 µM]
COCCn1nnnc1C(CC(C)C)N1CCN(C(=O)c2ccco2)CC1 (stereo not drawn)	23	-2%[46.1 µM]	1	.	1%	3%[10 µM]
COc1cc(C(=O)NCCCNc2ccc([N+](=O)[O-])cc2)cc(OC)c1OC	5	6%	.	-4%	-2%	28%[10 µM]
Cc1ccccc1C(=O)N/N=C/c1ccc([N+](=O)[O-])s1	?	9%[46.1 µM]	2	88%[38.3 µM]	25µM*	-58%
O=C(Nc1ccccc1)Nc1ccc(S(=O)(=O)N2CCCCC2)cc1	?	-19%[46.1 µM]	-5	19%[38.3 µM]	13µM*	11%[10 µM]
CN(C)c1ccc(C(=O)NN2C(=O)c3ccccc3C2=O)cc1	.	20%	.	6%	-17%	-16%
Cc1ccc(-c2ccc(SCC(=O)N3CCCc4ccccc43)nn2)cc1	38	-37%	-1	11%	?	38%[10 µM]
CCOC(=O)c1ccc(NS(C)(=O)=O)cc1	13	-13%[46.1 µM]	5	11%[38.3 µM]	16%	10%
CC(C)(C)N1C(=O)[C@@H]2[C@H]3C(=CC[C@H]2C1=O)C(=O)[C@H]1O[C@H]1[C@H]3O	.	.	.	.	.	5.6µM*
CCNc1ncc2nc(C)c(=O)n(C)c2n1	.	.	.	-7%	.	-48%
CN(C)Cc1ccccc1-c1nccc(N(C)Cc2ccco2)n1	.	.	.	15%	.	19%
COC(=O)[C@@H]1CC[C@H](C)[C@@H](c2ccc(C)cc2)N1C(=O)c1ccc(/C=N\OCC[C@@H]2C=C[C@H](OC(C)=O)[C@H](COC(C)=O)O2)cc1	.	.	.	.	.	0%[10 µM]
C[C@@H](CN1CCC(Cc2ccccc2)CC1)[C@H](O)c1ccc(O)cc1	.	.	13	.	.	-4%[1.9 µM]
O=C(c1ccco1)N1CCN(C(=O)C2CC2)CC1	-6	12%	.	-2%	11%	.
COc1ccc(Cl)cc1NC(=O)C1CCCN(S(=O)(=O)c2cccc3nonc23)C1 (stereo not drawn)	-100*	-10%[46.1 µM]	-6	1%	0%	-8%[10 µM]
N#CC(C#N)=C1C=C2C=C(N3CCOCC3)CCC2CC1 (stereo not drawn)	.	-51%	.	38%	1.3µM*	8%[10 µM]
COc1ccc([N+](=O)[O-])cc1N	.	.	.	8%	.	-20%
CC(=O)N(Cc1c(C)nn(-c2ccccc2)c1Cl)c1ccc(Cl)cc1	?	?	7	3%[38.3 µM]	13%	6%
Cc1cccc(N2C(=O)/C(=C/c3cccnc3)SC2=S)c1	.	-15%	.	.	1%[9.22 µM]	4%[10 µM]
Cc1nnc(NC(=O)CSc2nnnn2Cc2ccccc2)s1	?	-7%[46.1 µM]	-8	5%[38.3 µM]	0.35µM*	?
O=C(CSc1c2c(nc3cc(Cl)ccc13)CCCC2)NCc1ccco1	-17	?	-15	20%[38.3 µM]	.	13µM*
SMILES	PNC inhibitor	NPSR antagonist	IMPase cell inh	IMPase Li cell	HttQ103 aggreg	HTT cytoprotect
O=c1c2ccccc2sn1-c1cc(S(=O)(=O)N2CCOCC2)ccc1N1CCOCC1	?	?	12	25%[38.3 µM]	?	-101%
COc1cccc(/C=N/NC(=O)c2cc3c(OC)cccc3[nH]2)c1OC	?	9%	-10	-7%	11%	-3%[10 µM]
CCCn1c(SCC(=O)N2c3ccc(F)cc3CCC2C)nnc1-c1ccccn1 (stereo not drawn)	-119*	-25%	-6	16%	7%	10%[10 µM]
Cc1ccc(C(=O)NC2(C(F)(F)F)NC(=O)N(c3ccc(Cl)cc3)C2=O)cc1 (stereo not drawn)	-6	0%	.	19%	-9%	22%[10 µM]
CC(O)Cn1cnc2c1c(=O)n(C)c(=O)n2C (stereo not drawn)	-115*	27%	.	-7%	24%	.
O=C(O)C1C2C=CC(O2)C1C(=O)NCc1ccc(Cl)cc1 (stereo not drawn)	-131*	0%[46.1 µM]	19	-5%	-10%	-27%[0.074 µM]
O=C(COC(=O)/C=C/c1ccc(Cl)cc1)NCCC1=CCCCC1	-90*	12%	.	-4%	0%	.
COc1ccc(-c2cc(=O)[nH]c(NCc3ccccc3)n2)cc1	23	-28%[46.1 µM]	12	13%[38.3 µM]	4µM*	-6%[0.074 µM]
Cc1ccccc1N(CC(=O)O)S(C)(=O)=O	-104*	4%	5	1%	-2%	5%[10 µM]
CCOC(=O)c1ccc(NC(=O)CCNS(=O)(=O)c2ccc3c(c2)oc(=O)n3C)cc1	10	-5%[46.1 µM]	7	2%	-9%	4%[10 µM]
CC(C)CC1(C(=O)O)C=CCN1C(=O)c1ccccc1 (stereo not drawn)	.	.	.	-8%	.	1%
CC(=O)C1=C(C)NC(SCC(=O)c2ccccc2)=C(C#N)C1CC(C)C (stereo not drawn)	6	-5%[46.1 µM]	?	10µM*	1.6µM*	-15%[0.074 µM]
N#CCc1ccc(NC(=O)/C=C/c2ccc([N+](=O)[O-])o2)cc1	.	6.3µM*	.	17%	?	-129%
COC(=O)COc1ccc(S(=O)(=O)Nc2ccc(C(N)=O)cc2)cc1Cl	-92*	-4%[46.1 µM]	2	0%[38.3 µM]	-8%	-4%
COC(=O)N/N=C/c1c(C)nn(-c2cccc(Cl)c2)c1Cl	-94*	1%	-7	9%	6%	-41%[10 µM]
COc1ccc(NS(=O)(=O)c2cccc(NC(=O)C34CCC(CC3)C4)c2)cc1	26	5%	.	8%	-5%	-7%[10 µM]
COc1ccccc1C1=NNC(=Nc2cccc(S(=O)(=O)N(C)C)c2)SC1	.	-14%	.	-1%	11µM*	?
COc1ccc(C)cc1NC(=O)c1ccccc1NS(=O)(=O)c1ccc(Cl)s1	.	-8%	.	2%	4.5µM*	-71%

From PubChem
